This passage reports activity change, negative = inhibition and Potency results from PubChem BioAssay AID720532 (National Center for Advancing Translational Sciences (NCATS), 2013).

Several values for one entry are separate records, joined by “and”; a condition that tells them apart may be missing. Equal entries are not always repeated. In all, about 18,000 compounds went through this assay and about 1,200 (6.7%) were called active. Entries that show only a call come without a potency. Roughly 16% stayed inconclusive and do not appear here. The call rests on the fitted dose curve; tested in HEK293 cells. Many of the other results were omitted from the sample, so actives are more common in it than they were.
Potency means the concentration at half of the fitted maximal effect.

The nature of the assay: qHTS for Inhibitors of binding or entry into cells for Marburg Virus. The settings on record: Marburg virus pseudotype entry/binding inhibition, cell-based; series mostly up to 49.2 µM.
As to `COC(=O)C(C(=O)OC)C1c2ccccc2C=C(C2CC2)N1C(=O)OC` (centres undefined), the activity change, negative = inhibition result is “inactive”. For the compound `CC[C@@H]1CN2CC[C@@H]1C[C@H]2[C@H](O)c1ccnc2ccc(OC)cc12`, the Potency was 31.6 µM (active). `O=S1(=O)CC(N2CCN(CCO)CC2)CN1C1CCCC1` (centres undefined): the activity change, negative = inhibition entry is “inactive”.

As to `CC/C=C\C/C=C\C/C=C\C/C=C\C/C=C\C/C=C\CCC(=O)NCCc1ccc(O)c(O)c1`, the activity change, negative = inhibition entry was “inactive”. In the case of `C=C/C1=C/Cc2ccccc2[C@H](C[N+](=O)[O-])C(C(=O)OC)(C(=O)OC)C1`, the activity change, negative = inhibition entry was “inactive”.

Consider `CC(Nc1oc(-c2ccccc2)nc1-c1ccccc1)c1ccccc1` (centres undefined), for which the activity change, negative = inhibition result is “inactive”. With `CCCN(CCc1ccccc1)C1CCc2c(O)cccc2C1` (centres undefined), the Potency was 35.5 µM (active).

Regarding `C[C@@H]1[C@@H](c2ccccc2)Oc2c(Cl)cccc2S(=O)(=O)N1Cc1ccc(Cl)cc1`, the activity change, negative = inhibition entry is “inactive”. For `CCOC(=O)CN1C(=O)N[C@@H](c2ccc(Br)cc2)C(C(C)=O)=C1C`, the activity change, negative = inhibition entry was “inactive”. On the same count and under the same terms, with `C=CCC(C)(O)c1ccco1` (centres undefined) the entry was “inactive”; with `Fc1ccc(Cl)cc1-c1nc(Nc2ccncc2)c2nccnc2n1`, “inactive”. Consider `C1CC[C@H]([C@@]23C[C@H](C[C@H]4CCCN[C@H]42)[C@@H]2CCCCN2C3)NC1`, for which the Potency was 12.6 µM (active).

With `CN1CCN2c3ccccc3Cc3ccccc3[C@@H]2C1`, the Potency was 15.8 µM (active). `COc1ccc2c(c1)O[C@@H](c1ccc3c(c1)OCO3)[C@H](OC(=O)NCc1ccco1)C2=O`: the activity change, negative = inhibition result is “inactive”.

On to `Cc1cccc(CN2CCN(C3CN(Cc4cn(Cc5ccccc5F)nn4)S(=O)(=O)C3)CC2)c1` (centres undefined), for which the activity change, negative = inhibition entry is “inactive”.

For `O=C(Nc1cc(C(=O)Nc2ccc(S(=O)(=O)O)cc2)cc(C(=O)Nc2ccc(S(=O)(=O)O)cc2)c1)Nc1cc(C(=O)Nc2ccc(S(=O)(=O)O)cc2)cc(C(=O)Nc2ccc(S(=O)(=O)O)cc2)c1`, the activity change, negative = inhibition entry is “inactive”. Turning to `N#Cc1c(Cl)c(Cl)c(Cl)c(C#N)c1Cl`, the Potency was 1.12 µM (active).

On to `O=C(O)C1CCCN(CCC=C(c2ccccc2)c2ccccc2)C1` (centres undefined), for which the activity change, negative = inhibition entry is “inactive”. As to `CN1CCC[C@@H]1CCO[C@](C)(c1ccccc1)c1ccc(Cl)cc1`, the Potency is 14.1 µM (active) and 28.2 µM (active). For the compound `COc1ccc(-c2nc3c(c4c2C[C@H](c2ccccc2)OC4)CN(C(=O)c2ccco2)CC3)c(C)c1`, the activity change, negative = inhibition was 13.2% [at 8.59 µM] (inactive). On to `CC[C@]1(O)C(=O)OCc2c1cc1n(c2=O)Cc2cc3ccccc3nc2-1`, for which the Potency was 2.82 µM (active). Regarding `CC1C(=O)N(Cc2cn(Cc3ccco3)nn2)CCS(=O)(=O)N1Cc1ccc(-c2cccc(CO)c2)cc1` (centres undefined), the activity change, negative = inhibition result is “inactive”. `COC12CC[C@@]3(C[C@@H]1C(C)(O)C(C)(C)C)[C@H]1Cc4ccc(O)c5c4[C@@]3(CCN1CC1CC1)[C@H]2O5` (some centres undefined): the Potency was 15.8 µM (active).

Regarding `COc1ccc(-c2nc3c(c4c2C[C@H](c2ccccc2)OC4)CN(C(=O)c2cccnc2)CC3)c(C)c1`, the activity change, negative = inhibition was 29.8% [at 8.59 µM] (inactive). As to `CCOC(=O)C1=C(C)c2ccccc2OC1C(=O)OCC` (centres undefined), the activity change, negative = inhibition entry was “inactive”.

Take `COCCNc1ncnc2ccc(-c3ccccc3CN(C)C)cc12`: the activity change, negative = inhibition result is “inactive”. Same read-out and setting: with `O=S(O)S(=O)(=O)O` the entry was “inactive”; with `CC(C)(C)Nc1oc(-c2ccccc2)nc1C=Cc1ccccc1`, 3.65% [at 8.59 µM] (inactive); with `CC[C@H](C)[C@H](NC(=O)[C@H](Cc1ccc(O)cc1)NC(=O)[C@@H](NC(=O)[C@H](CCCN=C(N)N)NC(=O)[C@@H](N)CC(=O)O)C(C)C)C(=O)N[C@@H](Cc1cnc[nH]1)C(=O)N1CCC[C@H]1C(=O)N[C@@H](Cc1ccccc1)C(=O)O`, “inactive”. Still for that read-out and setting: with `COC(=O)[C@H]1[C@@H](c2ccccc2)NC(=O)O[C@@H]1C` the figure was 55.5% [at 8.59 µM] (inactive).

As for `O=C1OCCN1C(=O)[C@H]1[C@H](c2ccccc2)C(c2ccc(F)cc2)=NN1c1ccccc1`, the activity change, negative = inhibition entry was “inactive”.

With `C=CCCN(Cc1ccccc1)S(=O)(=O)c1ccccc1Br`, the activity change, negative = inhibition result was “inactive”. For `CCOC(=O)[C@@]12C3[C@@H](CCN3C(=O)N[C@@H]1c1ccccc1)[C@@H]2C` (some centres undefined), the activity change, negative = inhibition is -11.3% [at 8.59 µM] (inactive).

In the case of `Oc1ccc(-c2c(-c3ccccc3)nn3c(C(F)(F)F)cc(C(F)(F)F)nc23)cc1`, the activity change, negative = inhibition result is “inactive”.

For the compound `COc1ccccc1CNc1ncnc2ccc(-c3c(C)noc3C)cc12`, the activity change, negative = inhibition result is “inactive”. As for `NC[C@@H]1O[C@H](O[C@@H]2[C@H](O[C@@H]3O[C@H](CO)[C@@H](COC[C@H]4O[C@@H](CN)[C@@H](O)[C@@H](O)[C@@H]4N)[C@@H]3O)[C@@H](O)[C@@H](N)C[C@H]2N)[C@@H](N)[C@H](O)[C@@H]1O`, the activity change, negative = inhibition is 2.02% [at 17.8 µM] (inactive). On to `C[C@H]1Cc2c(COc3ccccc3)nc3c(c2CO1)CN(C(=O)Nc1cccc(C#N)c1)CC3`, for which the activity change, negative = inhibition is 2.49% [at 8.59 µM] (inactive) and 20.7% [at 8.59 µM] (inactive). As to `O=C(C1CCCCC1)N1C[C@@H](n2cc(C3CC3)nn2)[C@@H](O)C[C@@H]1c1ccccc1`, the activity change, negative = inhibition result was “inactive”. On the same count and under the same terms, with `COCCN1C(=S)NC(c2cccc(F)c2)C(C(=O)OC)=C1C` (centres undefined) the figure was 20.9% [at 8.59 µM] (inactive).

`Oc1c(Cl)cc(Cl)c(Cl)c1Cc1c(O)c(Cl)cc(Cl)c1Cl`: the Potency was 15.8 µM (active). Consider `Cc1ccc(NC(=O)O[C@@H]2C(=O)c3cc(Br)ccc3O[C@H]2c2ccc3c(c2)OCO3)cc1Br`, for which the activity change, negative = inhibition entry was “inactive”.

In the case of `CC(C)(C)OC(=O)NCCCCC1=CC2=CC(=O)C(C)(OC(=O)c3cccs3)C(=O)C2=CO1` (centres undefined), the activity change, negative = inhibition entry was “inactive”. As for `CCN(CC)CCCC(C)Nc1ccnc2cc(Cl)ccc12` (centres undefined), the Potency is 10 µM (active) and 5.01 µM (active). Turning to `C=C(C)C(=O)c1ccc(F)cc1`, the activity change, negative = inhibition entry was “inactive”. For `CCOC(=O)N1CCN(Cc2ccc3c(c2)CN(C(=O)c2cccc(-n4cccn4)c2)CCO3)CC1`, the activity change, negative = inhibition entry is “inactive”. Regarding `CCCN(C/C=C/I)C1CCc2ccc(O)cc2C1` (centres undefined), the activity change, negative = inhibition entry is “inactive”. Consider `CC[C@H](C)[C@H](NC(=O)[C@H](CCCNC(=N)N)NC(=O)[C@H](CCCNC(=N)N)NC(=O)[C@H](CC(C)C)NC(=O)[C@H](Cc1ccccc1)NC(=O)CNC(=O)CNC(=O)[C@@H](N)Cc1ccc(O)cc1)C(=O)N[C@@H](CCCNC(=N)N)C(=O)N1CCC[C@H]1C(=O)N[C@@H](CCCCN)C(=O)N[C@@H](CC(C)C)C(=O)N[C@@H](CCCCN)C(=O)N[C@@H](Cc1c[nH]c2ccccc12)C(=O)N[C@@H](CC(=O)O)C(=O)N[C@@H](CC(N)=O)C(=O)N[C@@H](CCC(N)=O)C(=O)O`, for which the activity change, negative = inhibition result was “inactive”. On to `CC(=O)OC[C@H]1O[C@@H](O[C@H]2[C@H](O)[C@@H](OC(=O)c3ccccc3C(=O)O)[C@H](O)O[C@@H]2COC(C)=O)[C@H](O)[C@@H](OC(=O)c2ccccc2C(=O)O)[C@@H]1O`, for which the Potency was 3.55 µM (active).

Take `O=S1(=O)CC(O)c2cc(Br)ccc2N1Cc1cccc(F)c1` (centres undefined): the activity change, negative = inhibition entry is “inactive”. Regarding `CC[C@H]1CN2CCc3cc(OC)c(OC)cc3[C@@H]2C[C@@H]1C[C@H]1NCCc2cc(OC)c(OC)cc21`, the Potency was 0.398 µM (active).

For `COc1ccc([C@H]2C[C@@H](n3cc(COC(=O)c4ccccc4)nn3)[C@H](O)CN2C(=O)c2cccs2)cc1`, the activity change, negative = inhibition entry is “inactive”. On to `CCN1C(=NCc2cc(OC)c(OC)c(OC)c2)NC(c2cccc(C(F)(F)F)c2)C(C(=O)OC)=C1C` (centres undefined), for which the activity change, negative = inhibition is 12.8% [at 8.59 µM] (inactive). For the compound `CC(=O)OC[C@H]1O[C@H](C#Cc2ccccc2)C=C[C@@H]1OC(C)=O`, the activity change, negative = inhibition is 21% [at 8.59 µM] (inactive). Take `C[C@H]1[C@H](c2ccccc2)Oc2cc(Br)ccc2S(=O)(=O)N1Cc1cccc(F)c1`: the activity change, negative = inhibition entry was “inactive”. Consider `COCOc1cc(OC)ccc1C(=O)/C=C/c1ccc([N+](=O)[O-])cc1`, for which the activity change, negative = inhibition result was “inactive”. Consider `COc1ccc2nccc(C(=O)O)c2c1`, for which the activity change, negative = inhibition was 2.51% [at 17.8 µM] (inactive). The same measure, in the same setting: with `COC(=O)c1cc(C(=O)OC)n2ccc3cc(OC)c(OC)cc3c12` the figure was 51.8% [at 8.59 µM] (inactive); with `Cc1ccc(-c2ccc(CN3C(C(C)C)C(=O)N(Cc4cn(CCC5OCCCO5)nn4)CCS3(=O)=O)cc2)cc1` (centres undefined), “inactive”. For `CCCCC/C=C\CC1OC1CCCCCCCC(=O)O` (centres undefined), the activity change, negative = inhibition entry is “inactive”. In the case of `COC(=O)C/C=C/[C@@H](C)[C@H](NC(=O)OCC(Cl)(Cl)Cl)c1ccccc1`, the activity change, negative = inhibition entry is “inactive”. `CC(C)(O)CCC(O)[C@@](C)(O)C1CC[C@]2(O)C3=CC(=O)C4CC(O)C(O)C[C@]4(C)C3CC[C@]12C` (some centres undefined): the activity change, negative = inhibition entry is “inactive”.

`COC1CC(OC2CC[C@@]3(C=O)C4CC[C@]5(C)C(C6=CC(=O)OC6)CC[C@@]5(O)C4CC[C@]3(O)C2)OC(C)C1O` (some centres undefined): the Potency was 0.251 µM (active).

As to `O=C(c1ccc(F)cc1)C1CCN(CCCCc2ccccc2)CC1`, the Potency was 15.8 µM (active). Consider `CC(=O)[O][Sn]([c]1ccccc1)([c]1ccccc1)[c]1ccccc1`, for which the Potency was 1 µM (active). Still for that read-out and setting: with `CCCC(C(=O)OCCN(CC)CC)(c1ccccc1)c1ccccc1` the figure was 15.8 µM (active). With `Cc1cc2c(nc1C)CCCCN2C[C@H](C)ON=C1[C@H]2CCn3c(=O)n(-c4ccccc4)c(=O)n3[C@@H]2[C@H](O)[C@@H]2O[C@H]12`, the activity change, negative = inhibition is 26% [at 8.59 µM] (inactive). With `COc1cccc([C@@H]2Oc3ccc(OC)cc3C(=O)[C@@H]2OC(=O)Nc2cc(OC)c(OC)c(OC)c2)c1`, the activity change, negative = inhibition was 12.9% [at 8.59 µM] (inactive). The same measure, in the same setting: with `Cc1cccc([C@H]2[C@@H]3C=CC[C@@H](C)[C@@H]3C(=O)N2Cc2ccccc2)c1` the entry was “inactive”; with `O=c1cc(-c2ccc(O)cc2)oc2c(-c3cc(-c4cc(=O)c5c(O)cc(O)cc5o4)ccc3O)c(O)ccc12`, “inactive”. Still for that read-out and setting: in the case of `C=C1/C(=C\C=C2\CCCC3(C)C2CCC3C(C)/C=C/C(O)C2CC2)CC(O)CC1O` (centres undefined) it was “inactive”; in that of `CC(C)=CCCC(C)=CCN1C(=O)[C@]2(O[C@H](C)CC3=CCCC32)c2c(Br)cccc21` (some centres undefined), 10.2% [at 8.59 µM] (inactive). As to `C[C@H]1CCC[C@@]2(C)CCCC[C@]12O`, the activity change, negative = inhibition entry was “inactive”. With `O=C1CCC[C@@H]2CC(N3CCCCC3)C[C@@H]3CCN1[C@H]23` (some centres undefined), the activity change, negative = inhibition entry was “inactive”. Regarding `CC(C)(C)OC(=O)N1CCC(C(=O)Nc2cccc(C(=O)NCCc3ccccc3)c2)CC1`, the activity change, negative = inhibition entry was “inactive”. Regarding `CN(Cc1ccccc1F)c1cc2c(c3c1ccn3C)C1CCC2O1` (centres undefined), the activity change, negative = inhibition result was “inactive”. `Nc1ncnc2c1ncn2C1CC(O)C(CO)O1` (centres undefined): the activity change, negative = inhibition entry was “inactive”.

Take `O=C(C(=O)N1CCOc2ccc(CN3CCN(Cc4ccccn4)CC3)cc2C1)c1ccccc1`: the activity change, negative = inhibition result is “inactive”. On the same count and under the same terms, with `COc1cc2c(cc1OC)[C@@H]1O[C@](CCCCN3C(=O)c4ccccc4C3=O)(C2)Oc2c1c(=O)oc1ccc(F)cc21` the figure was 2.42% [at 8.59 µM] (inactive); with `COC(=O)C=C[C@H]1c2ccccc2[C@@H](OC)[C@@H]1C`, 16.3% [at 8.59 µM] (inactive) and -4.37% [at 8.59 µM] (inactive).
